# PubChem BioAssay (NCI)
# About 83,000 compounds went through this panel and 20% of them were active in at least one assay; those are over-represented in the sample as a whole.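 Cells were grown in 96-well plates and exposed to the test compound at a single concentration for 48 hours; results are reported as percent growth, with values below 10 considered active.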 Unmarked numbers belong to inactive results. Activity calls are given as the source filed them.
# What was measured:
# Experiment in all cases: NCI-60 one-dose screen, 48 h (100 = growth as untreated, 0 = no growth, -100 = all killed)
# Details in all cases: 10 µM unless noted
# [1] = tested on: NCI-H23 lung
# [2] = tested on: NCI-H226 lung
# [3] = tested on: NCI-H322M lung
# [4] = tested on: HOP-62 NSCLC
# [5] = tested on: NCI-H460 lung
# [6] = tested on: HOP-92 NSCLC
# [7] = tested on: NCI-H522 lung
# [8] = tested on: A549/ATCC NSCLC
# [9] = tested on: 786-0 renal
# [10] = tested on: COLO 205 colon
# [11] = tested on: DU-145 prostate
# [12] = tested on: K-562 leukemia
# [13] = tested on: MALME-3M melanoma
# [14] = tested on: MDA-MB-231 breast
# [15] = tested on: RXF 393 renal
# [16] = tested on: SF-268 CNS
# [17] = tested on: SF-295 CNS
# [18] = tested on: SF-539 CNS
# [19] = tested on: UACC-257 melanoma
# [20] = tested on: M14 melanoma
Compound,growth [1],growth [2],growth [3],growth [4],growth [5],growth [6],growth [7],growth [8],growth [9],growth [10],growth [11],growth [12],growth [13],growth [14],growth [15],growth [16],growth [17],growth [18],growth [19],growth [20]
O=C(NCCCCNC(=O)OCc1ccc2c(Cl)cc(Cl)c(O)c2n1)OCc1ccc2c(Cl)cc(Cl)c(O)c2n1,24.6%,8.33% (active),34.3%,9.48% (active),2.78% (active),48.5%,-2.86% (active),14.8%,70.7%,96.3%,1.77% (active),11.6%,43%,25.1%,27%,31.3%,22.8%,-13.7% (active),23.8%,12.4%
O=C(Nc1cc(Cl)ccc1O)c1ccc(Nc2ccnc(C(F)(F)F)c2)cc1,9.34% (active),52.1%,61.7%,46.3%,7.25% (active),86%,23.7%,36.5%,49%,87.9%,42.9%,5.89% (active),60.5%,68.1%,98.9%,69.1%,-7.57% (active),80.4%,78%,46.8%
COc1cc(-c2nc(SCCC(C)C)nc(Nc3ccccc3Cl)c2C#N)cc(OC)c1OC,101%,102%,100%,110%,97.7%,91%,84.5%,92.1%,92.4%,109%,97.7%,95.1%,105%,81.5%,117%,85.7%,100%,95.6%,127%,96.6%
COc1cc(CNS(=O)(=O)c2ccc(C)cc2)ccc1OCc1cn(-c2ccc(Br)cc2)nn1,103%,93.5%,101%,92.4%,110%,112%,91.8%,99.5%,109%,120%,104%,94.3%,104%,103%,97.1%,93.8%,97.2%,107%,110%,106%
